# Records with an inconclusive call do not appear. A call without a number means that no potency is given here. The source made the active and inactive calls. Calls come from the whole dose curve; as a rule, active = well fitted inhibition curve with a large enough effect; inconclusive = small, poorly fitted or top-dose-only effect; inactive = flat fitted curve, though single readings scatter.
# Assays:
# Assay in all cases: qHTS profiling for inhibitors of Plasmodium falciparum proliferation (AID 504749); note: nearly all actives have a fitted effect of over 60% in size
# Settings in all cases: P. falciparum in erythrocytes, SYBR Green DNA, 72 h; series mostly up to 12.8 µM
# [1] = system: AA1029
# Outline: (§1)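 SYBR Green fluorescence (ex 485 nm, em 535 nm) reports parasite DNA after 72 h compound exposure of infected red cells at 0.3% parasitemia, 2.5% hematocrit; signal normalized to 0.29 uM artemisinin and vehicle wells.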
# [2] = system: AS120
# Outline: as §1
# [3] = system: CP185
# Outline: as §1
# [4] = system: CP194
# Outline: as §1
# [5] = system: CP201
# Outline: as §1
# [6] = system: CP215
# Outline: as §1
# [7] = system: CP260
# Outline: as §1
# [8] = system: CP266
# Outline: as §1
# [9] = system: CP286
# Outline: as §1
# [10] = system: CP297
# Outline: as §1
# [11] = system: CP305
# Outline: as §1
# [12] = system: CP315
# Outline: as §1
# [13] = system: CP325
# Outline: as §1
# [14] = system: CP329
# Outline: as §1
# [15] = system: DIV30
# Outline: as §1
# [16] = system: ECU
# Outline: as §1
# [17] = system: HB3
# Outline: as §1
# [18] = system: P94_40
# Outline: as §1
# [19] = system: PAD
# Outline: as §1
# [20] = system: TAB113
# Outline: as §1
# Potency is the fitted concentration of half-maximal effect.
SMILES,Potency [1],Potency [2],Potency [3],Potency [4],Potency [5],Potency [6],Potency [7],Potency [8],Potency [9],Potency [10],Potency [11],Potency [12],Potency [13],Potency [14],Potency [15],Potency [16],Potency [17],Potency [18],Potency [19],Potency [20]
COc1ccc([C@@H]2CC(=O)c3c(O)cc(O[C@H]4O[C@@H](CO[C@H]5O[C@@H](C)[C@@H](O)[C@@H](O)[C@@H]5O)[C@@H](O)[C@@H](O)[C@@H]4O)cc3O2)cc1O,inactive,inactive,inactive,inactive,inactive,inactive,inactive,inactive,inactive,inactive,inactive,inactive,inactive,inactive,inactive,inactive,inactive,inactive,inactive,inactive
NC(=O)N[C@H]1NC(=O)NC1=O,inactive,inactive,inactive,inactive,inactive,inactive,inactive,inactive,inactive,inactive,inactive,inactive,inactive,inactive,inactive,inactive,inactive,inactive,inactive,inactive
CC(=O)C[C@H](c1ccc([N+](=O)[O-])cc1)c1c(O)c2ccccc2oc1=O,inactive,inactive,inactive,inactive,inactive,inactive,inactive,inactive,inactive,,inactive,inactive,inactive,inactive,inactive,inactive,inactive,inactive,inactive,inactive
COc1c(O[C@H]2O[C@@H](CO)[C@@H](O)[C@@H](O)[C@@H]2O)cc2c(c1OC)-c1ccc(SC)c(=O)cc1[C@H](NC(C)=O)CC2,inactive,inactive,inactive,inactive,inactive,inactive,,inactive,inactive,inactive,inactive,inactive,inactive,inactive,inactive,inactive,inactive,inactive,inactive,inactive
C=CC1=C(C(=O)O)N2C(=O)[C@@H](NC(=O)/C(=N\OCC(=O)O)c3csc(N)n3)[C@@H]2SC1,inactive,inactive,inactive,inactive,inactive,inactive,inactive,inactive,inactive,inactive,inactive,inactive,inactive,inactive,inactive,inactive,inactive,inactive,inactive,inactive
NC(=O)c1cc[n+](CC2=C(C(=O)[O-])N3C(=O)[C@@H](NC(=O)Cc4cccs4)[C@@H]3SC2)cc1,inactive,inactive,inactive,inactive,inactive,inactive,inactive,inactive,inactive,inactive,inactive,inactive,inactive,inactive,inactive,inactive,inactive,inactive,inactive,inactive
NC(=O)c1ccc[n+]([C@@H]2O[C@H](COP(=O)([O-])OP(=O)(O)OC[C@H]3O[C@@H](n4cnc5c(N)ncnc54)[C@@H](O)[C@@H]3O)[C@@H](O)[C@@H]2O)c1,inactive,inactive,inactive,inactive,inactive,inactive,inactive,inactive,inactive,inactive,inactive,inactive,inactive,inactive,inactive,inactive,inactive,inactive,inactive,inactive
C[C@H](C(=O)O)c1cccc(Oc2ccccc2)c1,inactive,inactive,inactive,inactive,inactive,inactive,inactive,inactive,inactive,inactive,inactive,inactive,inactive,inactive,inactive,inactive,inactive,inactive,inactive,inactive
CC(=O)OCC(=O)[C@@]1(O)[C@H](C)C[C@@H]2[C@H]3CCC4=CC(=O)C=C[C@]4(C)[C@]3(F)[C@@H](O)C[C@@]21C,inactive,inactive,inactive,inactive,inactive,inactive,inactive,inactive,inactive,inactive,inactive,inactive,inactive,inactive,inactive,inactive,inactive,inactive,inactive,inactive
Cc1ccc(S(=O)(=O)NC(=O)NN2C[C@H]3CCC[C@@H]3C2)cc1,inactive,inactive,inactive,inactive,inactive,inactive,inactive,inactive,inactive,inactive,inactive,inactive,inactive,inactive,,inactive,inactive,inactive,inactive,inactive
CC[C@H](CO)NCCN[C@@H](CC)CO,inactive,inactive,inactive,inactive,inactive,inactive,inactive,inactive,inactive,inactive,inactive,inactive,inactive,inactive,inactive,,inactive,inactive,inactive,inactive
NS(=O)(=O)c1cc2c(cc1Cl)N[C@@H](C(Cl)Cl)NS2(=O)=O,inactive,inactive,inactive,inactive,inactive,inactive,inactive,inactive,inactive,inactive,inactive,inactive,inactive,inactive,inactive,inactive,inactive,inactive,inactive,inactive
CCC(=O)O[C@@]1(C(=O)SCF)[C@@H](C)C[C@H]2[C@@H]3C[C@@H](F)C4=CC(=O)C=C[C@@]4(C)[C@]3(F)[C@@H](O)C[C@]21C,,,,inactive,inactive,inactive,,inactive,inactive,inactive,inactive,inactive,inactive,inactive,,,,,,
C[C@@H]1Cc2ccccc2N1NC(=O)c1ccc(Cl)c(S(N)=O)c1 (stereo not given in full),inactive,inactive,inactive,inactive,inactive,inactive,inactive,inactive,inactive,inactive,inactive,inactive,,inactive,inactive,inactive,inactive,inactive,inactive,inactive
NS(=O)(=O)c1cc2c(cc1C(F)(F)F)N[C@H](Cc1ccccc1)NS2(=O)=O,inactive,inactive,inactive,inactive,inactive,inactive,inactive,inactive,inactive,inactive,inactive,inactive,inactive,inactive,inactive,inactive,inactive,inactive,inactive,inactive
CC1(C)O[C@H]2C[C@@H]3[C@H]4CCC5=CC(=O)CC[C@@]5(C)[C@]4(F)[C@@H](O)C[C@@]3(C)[C@@]2(C(=O)CCl)O1,2.82 µM (active),3.98 µM (active),,,,,3.16 µM (active),inactive,,,,,,inactive,5.73 µM (active),inactive,,3.16 µM (active),,
CCC[C@@H]1O[C@@H]2C[C@@H]3[C@H]4CCC5=CC(=O)C=C[C@@]5(C)[C@H]4[C@H](O)C[C@@]3(C)[C@@]2(C(=O)CO)O1,11.2 µM (active),11.2 µM (active),,,,15.1 µM (active),,,,12 µM (active),inactive,,,inactive,,7.08 µM (active),,11.2 µM (active),,
C[C@H]1CC[C@]2(OC1)O[C@@H]1C[C@@H]3[C@@H]4CC[C@H]5C[C@@H](O)CC[C@]5(C)[C@@H]4CC(=O)[C@@]3(C)[C@H]1[C@@H]2C,inactive,inactive,inactive,inactive,inactive,inactive,inactive,inactive,inactive,inactive,inactive,inactive,inactive,inactive,inactive,inactive,inactive,inactive,inactive,inactive
CCCC[C@H](CC)CN1CN(C[C@@H](CC)CCCC)CC(C)(N)C1,inactive,inactive,inactive,inactive,inactive,inactive,3.55 µM (active),inactive,,inactive,inactive,inactive,inactive,inactive,inactive,inactive,inactive,inactive,inactive,inactive
COCC(=O)Nc1c(I)c(C(=O)NC[C@@H](O)CO)c(I)c(C(=O)N(C)C[C@@H](O)CO)c1I,inactive,inactive,inactive,inactive,inactive,inactive,inactive,inactive,inactive,inactive,inactive,inactive,inactive,inactive,inactive,inactive,inactive,inactive,inactive,inactive
CC(C)NC[C@H]1CCc2cc(CO)c([N+](=O)[O-])cc2N1,inactive,inactive,inactive,inactive,inactive,inactive,inactive,inactive,inactive,inactive,inactive,inactive,inactive,inactive,inactive,inactive,inactive,inactive,inactive,inactive
